Source: PubChem BioAssay (Tox21)
Where “and” joins values, the source holds several entries; their conditions need not be identical. Equal values may be shown once. Records with an inconclusive call do not appear. Some structures have more than one record in an assay (separate samples or runs), and their calls can disagree. Calls of active or inactive are those of the source. Unless noted, calls follow the shape of the dose curve; as a rule, active = well fitted curve in the direction sought with a large enough effect in the repeat runs; inconclusive = weak or mixed curves; inactive = no such curve, though single readings can be large; an effect the other way counts as inactive or inconclusive.

Columns and labels:
[1] = qHTS assay to identify small molecule agonists of the vitamin D receptor (VDR) signaling pathway - cell viability counter screen (AID 743224); also: nearly all actives have a fitted effect of over 50% in size; also: potency is read from the fitted curve at half-maximal effect
Procedure, shortened: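 VDR-bla cells, 4 h after plating, exposed to compounds for 16 h at 37C; viability then read in the same wells as CellTiter-Glo luminescence after 30 min at room temperature, following the bla FRET read.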

[2] = qHTS assay to identify small molecule antagonists of the vitamin D receptor (VDR) signaling pathway - cell viability counter screen (AID 743225); also: nearly all actives have a fitted effect of over 50% in size; also: potency is read from the fitted curve at half-maximal effect
Procedure, shortened: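 HEK293T VDR-bla; cpd + 1a,25-(OH)2D3 3 nM final, 16 h 37C/5% CO2; B/G FRET substrate 2 h RT; then CellTiter-Glo 30 min RT, luminescence.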

[3] = qHTS assay to identify small molecule agonists of the endoplasmic reticulum stress response signaling pathway (AID 1159516; active = well fitted activation curve with a large enough effect in the signal ratio in the repeat runs, not every such curve was filed as active; the % refers to the signal ratio)
Procedure, shortened: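 CellSensor ESRE-bla HeLa cells, 1,500 per well, plated overnight, then exposed to compounds for 5 hr at 37 C. Beta-lactamase reporter read with LiveBLAzer B/G FRET substrate after 2 hr at room temperature, 405 nm excitation, 460 and 530 nm emission.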

[4] = qHTS assay to identify small molecule agonists of the endoplasmic reticulum stress response signaling pathway - cell viability counter screen (AID 1159517; calls by dose curve; also: nearly all actives have a fitted effect of over 50% in size; also: potency is read from the fitted curve at half-maximal effect)
Procedure, shortened: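 ESRE-bla HeLa cells, 1,500 per well, seeded overnight then treated with compounds for 5 hr at 37 C. After the beta-lactamase read, viability in the same wells is measured by CellTiter-Glo luminescence after 30 min at room temperature.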

[5] = qHTS assay to identify small molecule antagonists of the retinoid-related orphan receptor gamma (ROR-gamma) signaling pathway - cell viability counter screen (AID 1159520); also: nearly all actives have a fitted effect of over 50% in size; also: potency is read from the fitted curve at half-maximal effect
Procedure, shortened: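 Tet-on ROR gamma CHO cells were given compounds for 2 hr, then doxycycline hyclate at 1 uM final, and incubated 16 hr at 37 C. Viability was measured as ATP content by CellTiter-Glo luminescence.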

[6] = biological target: Nuclear receptor ROR-gamma (Homo sapiens) (UniProt P51449); assay: qHTS assay to identify small molecule antagonists of the retinoid-related orphan receptor gamma (ROR-gamma) signaling pathway (AID 1159521)
Procedure, shortened: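 Cells were plated, rested 4 h at 37 C, exposed to compounds for 2 h, then given 1 uM final doxycycline hyclate to induce RORγ expression. After 16 h, ONE-Glo luminescence from the ROR response element reporter was measured.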

[7] = qHTS assay to identify small molecule agonists of the AP-1 signaling pathway - cell viability counter screen (AID 1159525; calls by dose curve; also: nearly all actives have a fitted effect of over 55% in size; also: potency is read from the fitted curve at half-maximal effect)
Procedure, shortened: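 AP-1-bla ME-180 cells in Opti-MEM with 0.5% dialyzed FBS, compound exposure 5 h at 37 C in 15-point titration. Viability read in the same wells as ATP content by CellTiter-Glo luminescence, normalised to tetra-n-octylammonium bromide and DMSO controls.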

[8] = qHTS assay to identify small molecule agonists of the AP-1 signaling pathway (AID 1159526; calls by dose curve)
[9] = biological target: Retinoic acid receptor RXR-alpha (Homo sapiens) (UniProt P19793); assay: qHTS assay to identify small molecule agonists of the RXR signaling pathway (AID 1159527; calls by dose curve; also: nearly all actives have a fitted effect of over 35% in size)
Chain of Retinoic acid receptor RXR-alpha (Homo sapiens) (P19793 whole entry, looked up): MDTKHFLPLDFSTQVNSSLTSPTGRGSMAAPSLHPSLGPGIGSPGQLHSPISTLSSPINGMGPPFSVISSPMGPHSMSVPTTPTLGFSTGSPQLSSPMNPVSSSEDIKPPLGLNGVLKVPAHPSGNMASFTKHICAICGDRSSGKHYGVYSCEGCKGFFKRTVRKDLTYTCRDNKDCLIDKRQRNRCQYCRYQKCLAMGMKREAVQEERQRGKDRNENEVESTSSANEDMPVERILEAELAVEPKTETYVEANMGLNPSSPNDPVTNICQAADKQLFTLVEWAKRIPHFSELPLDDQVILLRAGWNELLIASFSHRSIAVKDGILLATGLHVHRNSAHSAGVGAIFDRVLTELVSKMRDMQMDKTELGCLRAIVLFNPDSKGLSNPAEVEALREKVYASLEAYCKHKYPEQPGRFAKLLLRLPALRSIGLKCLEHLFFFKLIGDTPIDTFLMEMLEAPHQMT
Procedure, shortened: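 Cells plated at 2,000/well, rested 5 hr at 37 C, pin-dosed with DMSO compound solutions, incubated 16 hr, then loaded with B/G FRET substrate for 2 hr at RT before dual-emission fluorescence reading.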

[10] = qHTS assay to identify small molecule agonists of the RXR signaling pathway - cell viability counter screen (AID 1159529); also: nearly all actives have a fitted effect of over 50% in size; also: potency is read from the fitted curve at half-maximal effect
Procedure, shortened: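 Steps: seed RXR-alpha-UAS-bla HEK 293T cells in assay medium containing 2% charcoal-stripped FBS; incubate 5 hr; add compounds in DMSO; incubate 16 hr at 37 C; after the bla read, add CellTiter-Glo and read luminescence at 30 min.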

[11] = qHTS assay to identify small molecule antagonists of the retinoid acid receptor (RAR) signaling pathway - cell viability counter screen (AID 1159551); also: nearly all actives have a fitted effect of over 35% in size
Procedure, shortened: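 C3RL4 RARE-luciferase cells, 1,000/well, incubated overnight, then dosed with compound plus 1 uM retinol (final). After 6 hr at 37 C, viability read by CellTiter-Glo ATP luminescence following 30 min at room temperature.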

[12] = qHTS assay to identify small molecule agonists of the retinoic acid receptor (RAR) signaling pathway (AID 1159553); also: potency is read from the fitted curve at half-maximal effect
Procedure, shortened: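 C3RL4 RARE-luciferase cells were seeded at 1,000/well and grown overnight at 37 C, then exposed to compounds for 6 hr at 37 C, 5% CO2. Luciferase reagent was added and luminescence was read after 30 min at room temperature.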

[13] = qHTS assay to identify small molecule antagonists of the retinoic acid receptor (RAR) signaling pathway (AID 1159552; also: nearly all actives have a fitted effect of over 50% in size; also: potency is read from the fitted curve at half-maximal effect)
Procedure, shortened: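 Retinol at 1 uM final stimulated RARE-luciferase expression in C3RL4 cells exposed to test compounds for 6 hr at 37 C. Reduced luminescence, read 30 min after detection reagent, indicated pathway antagonism.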

[14] = qHTS assay to identify small molecule agonists of the NFkB signaling pathway - cell viability counter screen (AID 1159515; calls by dose curve; also: nearly all actives have a fitted effect of over 55% in size; also: potency is read from the fitted curve at half-maximal effect)
Procedure, shortened: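 NFkB-bla ME-180 cells, 2,000/well, plated overnight at 37 C; compound added for 5 hr at 37 C. Viability read in the same wells as the bla reporter, by CellTiter-Glo luminescence after 30 min at room temperature.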

Measured: Potency

C[n+]1ccn(Cc2ccccc2)c1
inactive: [1] | [2] | [3] | [4] | [5] | [6] | [7] | [8] | [9] | [10] | [11] | [12]

CCN(C(=O)N(CC)c1ccccc1)c1ccccc1
inactive: [1] | [2] | [3] | [4] | [5] | [6] | [7] | [8] | [9] | [10] | [11] | [13]

O=C1c2ccccc2Cc2ccccc21
inactive: [1] | [2] | [3] | [4] | [5] | [6] | [7] | [8] | [9] | [10] | [11] | [13]

O=c1cc(-c2ccc(O)cc2)oc2cc(O)cc(O)c12
inactive: [1] | [3] | [4] | [5] | [7] | [10] | [13]

C1CCCC1
inactive: [1] | [2] | [3] | [4] | [5] | [6] | [7] | [8] | [9] | [10] | [11] | [13] | [12]

CCCCCOC(=O)CCCC
inactive: [1] | [2] | [3] | [4] | [5] | [6] | [7] | [8] | [9] | [10] | [11] | [12]

CCCCCCOC(=O)c1ccc(O)cc1
inactive: [3] | [5] | [6] | [9] | [11] | [13]
active: [4] 49 µM | [12] 4.33 µM and 1.93 µM

O=C(Nc1cccc(Cl)c1)OCC#CCCl
active: [1] 43.6 µM | [2] 54.9 µM
inactive: [14] | [7] | [11]

NC(=O)CC[C@@H]1NC(=O)[C@H](Cc2ccccc2)NC(=O)[C@H](Cc2ccc(O)cc2)NC(=O)CCSSC[C@@H](C(=O)N2CCC[C@H]2C(=O)N[C@@H](CCCN=C(N)N)C(=O)NCC(N)=O)NC(=O)[C@H](CC(N)=O)NC1=O
inactive: [1] | [2] | [3] | [4] | [5] | [6] | [7] | [8] | [9] | [10] | [11] | [12]

COC(=O)C1=C(C)NC(C)=C(C(=O)OCC(C)C)C1c1ccccc1[N+](=O)[O-] (stereo not given)
24.5 µM (active) and inactive: [7]
43.3 µM (active) and inactive: [5]
49 µM (active) and inactive: [10]
active: [1] 27.5 µM | [13] 48.6 µM
inactive: [2] | [3] | [4] | [8] | [11]

CCC(N)(CO)CO
inactive: [1] | [2] | [3] | [4] | [5] | [6] | [7] | [8] | [9] | [10] | [11] | [13] | [12]

NC(=O)C1(N2CCCCC2)CCN(CCCN2c3ccccc3CCc3ccc(Cl)cc32)CC1
active: [1] 29.8 µM | [2] 21.3 µM | [14] 26.8 µM | [7] 26.8 µM | [10] 21.3 µM

CC(=O)OCC(C)OC(C)=O (stereo not given)
inactive: [1] | [2] | [3] | [4] | [5] | [6] | [7] | [8] | [9] | [10] | [11] | [13]

O=C(c1ccc(O)cc1O)c1ccc(O)cc1O
inactive: [1] | [2] | [3] | [4] | [5] | [6] | [7] | [8] | [9] | [10] | [11]

CCCCCCC[N+](CC)(CC)CCCCc1ccc(Cl)cc1
inactive: [2] | [4] | [5] | [6] | [7] | [8] | [11] | [12]

C[C@H]1[C@H]2CC[C@H]3[C@@H]4CC=C5C[C@@H](N(C)C)CC[C@]5(C)[C@H]4CC[C@]23CN1C
inactive: [1] | [2] | [3] | [4] | [5] | [6] | [7] | [8] | [9] | [10] | [11] | [13] | [12]
